Compound activity as filed in PubChem.
An excerpt weighted towards active compounds, which were near 2.4% of everything screened.
D2 PAM-1: human D2 receptor positive allosteric modulation; 360,000 compounds, 0.23% hits; potentiation, % (no concentration beside the values); DiscoveRx D2 beta-arrestin cells, luminescence, 90 min; 100% = 57 uM dopamine signal; AID 624464; P14416; in the data active = potentiation above about 50%; inconclusive = mostly about 30% to 49%
Target sequence (P14416 whole entry, looked up): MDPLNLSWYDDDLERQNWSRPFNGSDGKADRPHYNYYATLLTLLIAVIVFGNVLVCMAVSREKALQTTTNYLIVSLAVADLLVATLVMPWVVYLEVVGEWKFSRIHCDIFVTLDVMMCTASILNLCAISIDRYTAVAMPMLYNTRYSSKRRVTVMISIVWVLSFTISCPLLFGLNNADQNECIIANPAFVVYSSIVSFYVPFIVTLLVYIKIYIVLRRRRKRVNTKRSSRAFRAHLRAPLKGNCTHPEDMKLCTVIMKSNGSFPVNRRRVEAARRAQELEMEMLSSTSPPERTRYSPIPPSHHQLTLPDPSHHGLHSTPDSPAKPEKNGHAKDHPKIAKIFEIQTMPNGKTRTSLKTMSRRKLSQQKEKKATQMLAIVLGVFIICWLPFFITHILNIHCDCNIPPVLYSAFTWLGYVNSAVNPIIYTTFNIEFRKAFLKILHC
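D2 cells co-treated with compound plus 50 nM dopamine (EC20) for 90 min at 37 deg C to detect potentiation. Beta-arrestin recruitment was read as enzyme-fragment luminescence after 1 h at ambient temperature. Full response was set by 57 uM dopamine.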
D2 ag-1: activates the human D2 dopamine receptor; P14416; HEK293 T-REx D2 cells, calcium flux agonist mode; activation, % at 2 µM; 340,000 compounds, 0.53% hits; AID 485358;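 active = activation over 3 SD above normal in the single-dose calcium agonist read, cut at about 30% in these data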; note: 0% is about no effect
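Agonism is scored from calcium flux in a force-coupled, inducible HEK293 cell line expressing D2, read kinetically for 180 s after compound addition against dopamine controls.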
D2 PAM-2: positive allosteric modulators of human D2 dopamine receptor. P14416. HEK293 T-REx D2, calcium flux, EC20 dopamine potentiation. potentiation, % at 10 µM. 340,000 compounds, 0.34% hits. AID 485347;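 active = potentiation over 3 SD above the plate norm, cut at about 30% in these data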; note: 0% is about no effect
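Tetracycline-induced HEK293 T-REx cells force-coupled to calcium signalling expressed D2; compounds were pin-added after a 10 s baseline, read kinetically 180 s, then an EC20 dopamine challenge followed with a further 180 s calcium read.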
D2 ag-2: agonists of human D2 dopamine receptor (beta-arrestin). P14416. DiscoveRx PathHunter D2 beta-arrestin, luminescence, 90 min; 100% = 57 uM dopamine signal. activation, % (no concentration beside the values). 360,000 compounds, 0.084% hits. AID 624465; in the data active = activation above about 40%; inconclusive = between about 15% and that limit
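Agonist mode: compounds alone added to overnight-plated D2 PathHunter cells for 90 min at 37 C, with 57 uM final dopamine (EC100) defining full response. Beta-arrestin recruitment detected by chemiluminescent reagent, read after 1 h at ambient temperature.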
D2 antagonist: antagonizes the human D2 dopamine receptor. P14416. HEK293 TREx D2 cells, calcium flux, dopamine EC80. inhibition, % at 10 µM. 340,000 compounds, 2% hits; in the data active = inhibition above about 30%; inactive = below that, where a call was filed; note: 0% is about no effect
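Calcium flux kinetic readout in an inducible HEK293 TREx D2 line plated overnight at 30 C. After 180 s compound exposure, an EC80 dopamine challenge follows with another 180 s kinetic read to detect antagonism.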
D3 arrestin ag: confirmation of human D3 dopamine receptor agonists, beta-arrestin; 2,300 compounds, 4% hits; AID 720506; shares compounds with D2 ag-1; Potency, µM (top dose mostly 76.9 µM), for the others: top-dose activation, usual class: activators; DiscoveRx D3 beta-arrestin cells, luminescence, 90 min;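 note: potency is the fitted concentration of half-maximal effect; 100% = dopamine control response; nearly all actives have a fitted effect of over 70% in size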
D2 ag-3: D2 receptor agonism, beta-arrestin counterscreen. AID 720507. 2,300 compounds, 5.9% hits. shares compounds with D2 ag-1. Potency, µM (doses to about 76.9 µM), for the others: top-dose activation, hits mostly activators. DiscoveRx PathHunter D2 beta-arrestin, luminescence, 90 min; response scale: percent relative to full dopamine signal; note: potency is the fitted concentration of half-maximal effect; % of control where 0% means no effect; nearly all actives have a fitted effect of over 70% in size
* = called active by the depositor; ? = inconclusive; . = not tested or not shown. Unless noted, calls come from the whole dose curve; as a rule, active = well fitted activation curve with a large enough effect; inconclusive = small, poorly fitted or top-dose-only effect; inactive = flat fitted curve, though single readings scatter.

SMILES	D2 PAM-1	D2 ag-1	D2 PAM-2	D2 ag-2	D2 antagonist	D3 arrestin ag	D2 ag-3
COc1ccc(OC)c(S(=O)(=O)NCc2cn3ccsc3n2)c1	-8	26	-9	-4	-2	-5%	2%
O=S(=O)(c1ccc(OCC(O)CN2CCN(c3ccccc3O)CC2)cc1)N1CCOCC1 (stereo not drawn)	1	71*	-24	?	69*	?	28µM*
COCCCN1C(=O)C(CC(=O)NCC2CCCCC2)CC(C(=O)N2CCOCC2)=C1C (stereo not drawn)	6	.	.	-1	.	.	.
CCN1CCN(CCCNC(=O)CCc2nc(-c3ccc(OC)cc3)no2)CC1	-2	1	-15	-2	-10	.	.
COc1cccc(S(=O)(=O)NCc2ccc(C(=O)N3CCN(c4ccccc4)CC3)cc2)c1	5	59*	-16	?	56*	-5%	?
O=C(C=P(c1ccccc1)(c1ccccc1)c1ccccc1)c1ccccc1-c1ccccc1C(=O)C=P(c1ccccc1)(c1ccccc1)c1ccccc1	-26	.	.	-2	.	.	.
O=C(C1CCCN(Cc2cccnc2)C1)N1CCCCC1 (stereo not drawn)	-5	0	-2	4	11	-2%	-2%
O=C(/C=C/c1ccc(F)cc1)NC(=S)N1CCN(c2ccccn2)CC1	-7	35*	-21	5	-15	5%	11%
Cc1ccc(NC(=O)C(Cc2ccccc2)N2Cc3ccccc3C2=O)cc1Cl (stereo not drawn)	.	1	2	.	.	.	.
O=C(COc1ccccc1-c1ccccc1)N/N=C/c1cccc2ccccc12	-2	1	-1	0	-16	.	.
c1ccc(CN2CCN(c3ncnc4nc[nH]c34)CC2)cc1	8	81*	-22	10	68*	3%	?
COc1ccc([C@H](C)NC[C@H](O)c2ccc(O)c(NC=O)c2)cc1	-17	33*	-5	-3	4	-1%	0%
O=C(COC(=O)CSc1ccccc1)NC1CCS(=O)(=O)C1 (stereo not drawn)	-3	.	.	-2	.	.	.
COc1ccc(C(=O)Nc2ccccc2SCc2cc(=O)n3nc(C)sc3n2)cc1OC	-6	0	-2	2	1	.	.
CN(C)S(=O)(=O)c1ccc(N2CCCC2)c(C(=O)NNC(=O)COc2cccc(F)c2)c1	-4	0	2	-1	24	-7%	0%
O=C(NC(=S)N1CCN(C/C=C/c2ccccc2)CC1)c1ccco1	-15	48*	-18	-5	9	1%	-2%
CC(C)CCn1c(=O)c2cccnc2n(CC(=O)Nc2ccccc2F)c1=O	.	0	0	.	.	.	.
Cc1ccc(C(=O)COC(=O)CCS(=O)(=O)c2ccccc2)cc1[N+](=O)[O-]	-32	.	.	-11	.	-22%	-16%
O=C(COc1ccccc1)Nc1ccc(Cl)cc1Cl	.	0	-13	.	16	.	.
Cc1cc(C)c(C#N)c(SCS(=O)Cc2ccccc2)n1 (stereo not drawn)	-7	-1	-3	2	-13	.	.
CCSc1oc(-c2ccco2)nc1S(=O)(=O)c1ccc(F)cc1	-7	0	16	-3	-7	.	.
COc1cc(NC(=O)c2ccccc2)c(OC)cc1NC(=O)CN1CCN(c2ccccn2)CC1	?	2	-29	7	-3	?	?
CN1C/C(=C/c2ccsc2)C(=O)/C(=C/c2ccsc2)C1	-19	69*	-23	1	44*	0%	-2%
c1ccc(CCCNCC2COc3ccccc3O2)cc1 (stereo not drawn)	-18	48*	-33	10	86*	?	14%
O=C(O)c1cccc(-n2c(/C=C/c3cccc([N+](=O)[O-])c3)nc3ccccc3c2=O)c1	1	0	10	-2	11	.	.
SMILES	D2 PAM-1	D2 ag-1	D2 PAM-2	D2 ag-2	D2 antagonist	D3 arrestin ag	D2 ag-3
COc1ccc(Nc2nc(Nc3ccc(OC)cc3OC)nc(N3CCOCC3)n2)c(OC)c1	.	-2	0	.	.	.	.
CCOC(=O)C1(CCOc2ccccc2)CCN(CCCn2cccn2)CC1	-13	57*	-21	2	77*	8%	18%
COc1ccc(CN2CCN(C(=O)c3ccco3)CC2)cc1OCc1ccccc1	0	83*	-16	?	71*	?	18µM*
N#Cc1ccccc1OCC(=O)N1CCN(c2ccccc2F)CC1	.	0	7	.	.	.	.
CN(C)S(=O)(=O)c1cc(NC(=O)CN2CCN(c3ccccc3F)CC2)ccc1Cl	5	54*	-11	?	53*	?	?
COc1ccc(OCCCCn2c(CO)nc3ccccc32)cc1	3	1	2	10	74*	5%	4%
CSc1oc(-c2ccco2)nc1S(=O)(=O)c1ccccc1	-4	0	-6	-4	4	.	.
CCOC(=O)N1CCC(N2CCCC(C(=O)c3cccc(OC)c3)C2)CC1 (stereo not drawn)	-30	50*	-24	3	40*	-10%	3%
CN(Cc1ccccc1)C(=O)c1nc2ccccn2c1CNCCOc1cccnc1	-9	41*	-26	-4	-10	-7%	2%
Fc1ccccc1N1CCN(CC2CC3C=CC2C3)CC1 (stereo not drawn)	-7	79*	-15	?	74*	?	?
Nc1ccc2nc3c(=O)n(C4CCCCC4)c(=O)[nH]c3nc2c1	17	.	-7	3	.	.	.
COc1ccccc1C(=O)NCCC(=O)NCCOc1ccccc1	-3	0	-1	-2	-10	.	.
Cc1c(O)ccc(NS(=O)(=O)c2ccccc2)c1C	-2	0	10	0	12	.	.
C=CC[C@]12CCc3ccccc3C1N(c1ccc(C(=O)OCC)cc1)C2=O (stereo partly drawn)	-6	0	3	-3	-11	-7%	-4%
CCN(CC(=O)Nc1ccccc1C(F)(F)F)C(=O)c1ccccc1Sc1ccccc1C#N	4	0	-7	-2	4	-4%	-5%
ClCc1nc2ccccc2c2ccccc12	-11	5	-9	-4	14	.	.
CS(=O)(=O)N(CCCC(=O)N1CCCCCC1)c1cccc(Cl)c1	-10	0	8	-4	26	-7%	-1%
CC1(C)CCc2cc(CN3CCN(c4ccccn4)CC3)ccc2O1	4	77*	-21	13	85*	16%	?
Cn1nnnc1Sc1ncnc2scc(-c3ccc(F)cc3)c12	1	.	.	-2	.	-2%	-4%
